About 13,000 (3.2%) of roughly 400,000 compounds were called active. Entries that show only a call come without a potency. Not shown: some 18% with an inconclusive outcome. This is one part of a sample in which actives are shown more often than they occur. The call rests on the fitted dose curve; in most records, active means well fitted cell-killing curve with a large enough effect; inconclusive means small, poorly fitted or top-dose-only effect, or effect the other way; inactive means flat fitted curve, though single readings scatter.
Potency means the concentration at half of the fitted maximal effect.

This test in a line: qHTS assay for MDR1-selective chemotherapeutics: Primary screen using the drug-selected MDR subline cells KB-V1. Further: nearly all actives have a fitted effect of over 60% in size. To be noted: KB-V1 MDR cells viability, CellTiter-Glo, 72 h; series mostly up to 46.1 µM. The gist of the method:
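Cytotoxicity toward P-gp-expressing KB-V1 cells was determined as loss of CellTiter-Glo luminescence after 72 h at 37 degrees C. Compounds were tested in quantitative HTS format across a concentration range, with curves fitted to normalized data.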
(Quantitative high-throughput screening tests each substance at several concentrations.)
Consider `Cc1ccnc(SC2CC(=O)N(c3ccccc3)C2=O)n1` (stereo unspecified), for which the Potency entry was “inactive”. As for `Cc1ccc(S(=O)(=O)N[C@H](CO)C(C)C)cc1`, the Potency entry was “inactive”.

For the compound `Cc1cc2nc(NC(=O)c3ccc(S(=O)(=O)N4CCOCC4)cc3)sc2cc1C`, the Potency entry was “inactive”. Consider `Cc1oc(C)c2c(=O)cc(-c3ccc4c(c3)OCO4)cc(OC(=O)c3ccc(Cl)cc3)c12`, for which the Potency result was “inactive”. In the case of `Clc1ccccc1Nc1nc(NCc2cccs2)nc2ccsc12`, the Potency result was “inactive”. With `O=C(Cn1cnc2c(cnn2-c2ccccc2)c1=O)NCc1ccccc1` the figure was 5.17 µM (active); with `CCCCC(=O)N(C)c1c(CC)nc2c(OCc3ccc(S(C)(=O)=O)cc3)cccn12`, “inactive”. Under `Cc1ccc(NC(=O)/C(=C/c2ccc([N+](=O)[O-])cc2)NC(=O)c2ccccc2)cc1` stands “inactive”; under `CCOC(=O)C1C(=O)C=C(c2ccc(OC)cc2)CC1c1ccco1` (stereo unspecified), 11.6 µM (active); under `C#CCNC(=O)C[C@@H]1C[C@@]2(C(=O)OCC)CCCC=C2N(Cc2ccco2)C1=O`, “inactive”. Under `Cc1ccc(C(=O)Nc2ccc(OCc3cc(=O)n4c5c(sc4n3)CCCC5)cc2)cc1` stands “inactive”. For the compound `N#CCSc1nc2c(c(=O)n1Cc1ccccc1)C1(CCCC1)Cc1ccccc1-2`, the Potency entry was “inactive”. Under `Cc1ccc(-c2csc3nnc(SCC(=O)NCc4ccco4)n23)cc1` stands 9.2 µM (active). With `Cn1c(=O)c2c(nc(CN3CCOCC3)n2Cc2ccccc2)n(C)c1=O` the entry was “inactive”; with `COc1ccc(OC)c(-n2nnc3c(sc4nc(C)c(Br)c(C)c43)c2=O)c1`, “inactive”; with `Cc1nnc(OCC(=O)NCCC2=CCCCC2)c2ccccc12`, “inactive”. With `COc1ccc(Cl)cc1NC(=O)COc1ccc2c(c1)OCO2` the entry was “inactive”; with `CCOC(=O)C1=CCC(c2ccc(F)cc2)N(S(=O)(=O)c2ccc(C)cc2)C1` (stereo unspecified), “inactive”.

`COc1ccc(C(C#N)=C2C=CC(=NO)c3ccccc32)cc1`: the Potency was 1.3 µM (active). With `Cc1ccc(C(=O)N2c3ncnn3C3(CCCCC3)[C@@H]3CCCC[C@@H]32)cc1`, the Potency entry was “inactive”. Under `O=C(CSc1nc(C2CC2)nc2ccccc12)Nc1cccc(O)c1` stands “inactive”; under `Cc1ccc(-c2cnc(C(O)c3cc(Cl)cc(Cl)c3)[nH]2)cc1` (stereo unspecified), “inactive”; under `Cc1c(C(=O)Nc2ccccc2)sc2nc3n(c(=O)c12)CCCCC3`, “inactive”.

Take `CC(=O)c1ccc(N2CCN(C(=O)c3ccc(Cl)c(S(=O)(=O)NC4CC4)c3)CC2)c(F)c1`: the Potency entry is “inactive”. As to `C=CCn1c(SCCOc2ccc(OC)cc2)nnc1C(NC(=O)c1ccc(OC)cc1)C(C)C` (stereo unspecified), the Potency is 11.6 µM (active). Under `COCCNC(=O)C1CCCN(Cc2ccccc2Cl)CC1` (stereo unspecified) stands “inactive”; under `O=C(CSc1ccc(-c2ccc(F)cc2)nn1)Nc1ccc2c(c1)OCCO2`, “inactive”. Under `Cc1nc(Nc2ccc(S(=O)(=O)N3CCCC3)cc2)c2nnn(Cc3ccccc3)c2n1` stands “inactive”; under `COc1ccc(NC(=O)C2(C)Cc3c(-c4cccc(NC(C)=O)c4)ccnc3O2)cc1` (stereo unspecified), “inactive”. Under `CCCCCCN1CCN(C2CN(Cc3cn(CCCCCC)nn3)S(=O)(=O)C2)CC1` (stereo unspecified) stands “inactive”; under `Cc1cccc(Nc2ccccc2C(=O)NCc2ccco2)c1C`, 18.4 µM (active). For `Cn1cccc1/C=N/NC(=O)CNc1cccc2ccccc12`, the Potency result was “inactive”. Under `COc1ccc(C)cc1N(CC(=O)N1CCCC1)S(=O)(=O)c1ccccc1` stands “inactive”; under `Cc1cc(Cl)ccc1OCCCC(=O)NCc1ccncc1`, 16.4 µM (active). Under `CSCC(NS(=O)(=O)c1ccc(C)cc1)C(=O)O` (stereo unspecified) stands “inactive”; under `COC(=O)C1(C(=O)OC)C/C=C\CN(S(=O)(=O)c2ccccc2[N+](=O)[O-])CCC1`, “inactive”; under `O=C(CSc1nnc(-c2ccncc2)n1-c1ccccc1)Nc1ccc(Cl)c(Cl)c1`, “inactive”. Under `Cc1ccc(/C=N/NC(=O)COc2ccccc2-c2ccccc2)cc1` stands 1.03 µM (active); under `CC1CCN(c2ccc3c(c2)S(=O)(=O)c2cc(C(=O)O)ccc2C3=O)CC1`, “inactive”; under `COC(=O)c1sccc1NC(=O)c1csc2c1CCCC2`, 14.6 µM (active).

Consider `C[C@@H]1CN([C@H](C)CO)C(=O)CCCn2cc(nn2)CO[C@H]1CN(C)S(=O)(=O)c1ccc(Oc2ccccc2)nc1`, for which the Potency result is “inactive”. In the case of `C=CCn1c2ccccc2c2nnc(SC(CC)C(=O)Nc3nc(C)c(C(=O)OCC)s3)nc21` (stereo unspecified), the Potency is 2.31 µM (active). Under `Cc1cccc(NC(=O)C2CCN(C(=O)NC3CCCCC3)CC2)c1` stands “inactive”.

Regarding `CCOC(=O)c1c(C)[nH]c(C)c1C(=O)COC(=O)/C=C/c1cccc([N+](=O)[O-])c1`, the Potency entry was “inactive”. Under `COc1ccc2c(c1)C(SCC(=O)NCc1ccccc1)CC(C)(C)O2` (stereo unspecified) stands “inactive”. With `CCOC(=O)N/N=C/c1cn(Cc2ccccc2Cl)c2ccccc12` the figure was 5.8 µM (active); with `O=C(CCNC(=O)c1ccc(Br)cc1)NCC(c1ccco1)N1CCCCC1` (stereo unspecified), “inactive”.

In the case of `O=C1c2cccc(OCC(=O)N3N=C(c4cccs4)CC3c3ccc(F)cc3)c2CCN1Cc1ccccc1` (stereo unspecified), the Potency is 1.64 µM (active). With `Oc1ccccc1-c1nc(/C=C/c2ccc(F)cc2)no1` the entry was “inactive”; with `CCC1CN(S(=O)(=O)c2cc(-c3cc(C)no3)ccc2C)c2cc(C)ccc2O1` (stereo unspecified), “inactive”; with `CCOc1ccc(-c2cc3nc(C4CCN(C(=O)OC(C)(C)C)CC4)c(C(=O)Nc4cccc(CC)c4)cn3n2)cc1`, “inactive”. With `CCCCN1C(=O)C(CC(=O)NC(c2ccccc2)c2ccccc2)CC(C(=O)N2CCOCC2)=C1C` (stereo unspecified) the entry was “inactive”. Under `CCOC(=O)N1CCc2c(sc3c2C(=O)NC(c2ccccc2F)N3)C1` (stereo unspecified) stands “inactive”; under `COc1ccc(C)cc1NC(=O)NCc1ccccn1`, “inactive”. Take `Cc1ccc(C(=O)Nc2c(-c3ccccc3)[nH][nH]c2=O)cc1`: the Potency result is “inactive”. With `COc1ccc(-c2ccc(C(=O)NC(C)C)c3occc23)c(C)c1` the entry was “inactive”; with `Cc1cccc(NC(=O)CN2CCCN(S(=O)(=O)c3ccc(Br)s3)CC2)c1`, “inactive”; with `O=C(OCc1ccc(-c2ccccc2)cc1)c1cccc(O)c1`, “inactive”. Under `O=[N+]([O-])c1cc(S(=O)(=O)N2CCCC2)ccc1NN=C1CCCC1` stands 16.4 µM (active); under `O=C(O)c1ccccc1Cc1ccc(F)c2ccccc12`, “inactive”; under `Cc1ccc(S(=O)(=O)c2cn(Cc3ccccc3)c3cc(N4CCCC4)c(F)cc3c2=O)c(C)c1`, “inactive”.

`CCc1ccccc1OCCSc1nc(-c2cccs2)nc2cc(=O)[nH]n12`: the Potency entry was “inactive”. With `Cc1cc(C)c2nc3nc(C)cc(C)c3c(N)c2c1` the figure was 18.4 µM (active); with `CCOC(=O)COc1ccc([N+](=O)[O-])cc1`, “inactive”; with `COc1ccc(Cn2cc(C(=O)c3ccc(C)cc3)c(=O)c3cc(OC)c(OC)cc32)cc1`, “inactive”. Regarding `O=C(CC[C@H]1O[C@@H](n2ccc(=O)[nH]c2=O)[C@H](O)[C@@H]1O)N[C@H](Cc1ccccc1)C(=O)NCCCN1CCCC1=O`, the Potency entry was “inactive”.

(Values after PubChem BioAssay AID1347076 (National Center for Advancing Translational Sciences (NCATS), 2019).)
